For some assays here: Measured potencies and affinities stand elsewhere. Activity calls are given as the source filed them. Cut-off read from the data, not from the text of the source: active = parasite load remaining mostly below about 12% (no sharp cut-off); inactive = mostly above about 10%. Peptide text beside a SMILES is read from it.
How the values were obtained:
[1] = blockers of polyQ-driven CASP3 activation – cell-based (AID 1583); settings: polyglutamine-induced caspase-3 activation, cell assay; stronger effect = higher value;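 tested at 10 µM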
[2] = yeast 75Q aggregation reduction – 75Q-TubU reporter (AID 1593); settings: Yeast 75Q polyglutamine aggregation reporter
[3] = restoration of touch response, mutant HTT neurons – whole organism, C. elegans mechanosensory neurons, N-terminal huntingtin (AID 1599); settings: C. elegans polyQ-huntingtin mechanosensory neurons, stronger effect = higher value
[4] = blockers of cytochrome c efflux from mitochondria – biochemical, purified mitochondria (AID 1603); settings: stronger effect = lower value;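 note: mouse liver mitochondria challenged with calcium chloride; signal normalized to the plate average as 100%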
[5] = polyglutamine aggregate formation blockers (AID 1604); settings: polyglutamine-induced protein aggregation inhibition assay; stronger effect = higher value; tested at 2.5 µM
[6] = glutamate transport activators, MN-1 cells, MN-1 cell line (AID 1612); settings: MN-1 motor neuron cells, stronger effect = higher value;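 note: tested at 1 µM final; 0% = mean of DMSO vehicle wells on each plate; positive means more glutamate uptake than control and negative means less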
[7] = GFP-Q80 aggregate reduction, neuronal-like cells, cell-based, NGF-treated PC12, GFPQ80 (AID 1614); settings: PC12 NGF-treated GFP-polyQ80 inclusion reduction;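 note: lower means fewer inclusions and 0 means no inclusions at all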
[8] = 75Q-TubH aggregate inhibition, S. cerevisiae, yeast (AID 1616); settings: S. cerevisiae 75Q-TubH polyglutamine aggregation suppression; stronger effect = higher value
[9] = P. berghei load reduction in hepatocytes – cell-based, HepG2, luciferase luminescence, HepG2 viability, primary screen (AID 624349);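 note: 100% = mean of DMSO negative control wells on the same plate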; settings: P. berghei liver stage in HepG2, luciferase luminescence, concentration not given here; parasite load remaining: stronger effect = lower value; viability: measured here: HepG2 viability without parasites

SMILES	inhibition [1] [%]	score [2]	rescue above control [3]	cytochrome c release ratio [4]	inhibition of aggregation [5] [%]	glutamate uptake change [6] [%]	inclusion score [7]	aggregation suppression score [8]	parasite load remaining [9]	viability [9] [%]
COC(=O)/C(=C1\OC(=O)C(c2ccccc2)C1=O)c1ccccc1 (stereo not given)	-4.2	0.04	9.72	2.13	31.4	6.01	2	0.0212	–	–
C[C@]12CCC3c4ccc(OC(=O)CCC(=O)O)cc4CCC3C1CCC2=O (stereo not given in full)	21.8	1.66	8.92	0.83	33.3	-14.3	2	0.711	–	–
O=c1cc(-c2ccccc2)oc2cc(O)c(O)cc12	18.9	1.42	7.3	1.21	41	11	2	0.852	–	–
CC(=O)N[C@@H](Cc1c[nH]c2ccccc12)C(=O)O	20.8	1.18	0.41	0.48	74.4	9.72	2	1.31	106% (inactive)	70.5
CC1(C)O[C@@H]2CC3C4CCC5=CC(=O)CCC5(C)C4(F)C(O)CC3(C)[C@]2(C(=O)CCl)O1 (stereo not given in full)	-34.5	1.26	-3.98	1.36	79.5	12.8	2	1.1	190% (inactive)	88.4
NCCCCC(N)C(=O)NCC(=O)NC(Cc1cnc[nH]1)C(=O)NC(CCCCN)C(=O)O (stereo not given) (H-KGHK-OH; configuration not given here)	-1.51	2.04	2.83	0.86	36	18.4	2	1.42	–	–
COc1cccc(C(=O)c2ccccc2O)c1O	-4.26	0.2	0	1.59	85.8	-9.84	–	0.104	–	–
NCC1CCC(N)C(OC2C(N)CC(N)C(OC3OC(CO)C(O)C(N)C3O)C2O)O1 (stereo not given)	-33.2	0.99	-7.39	0.86	4.76	14.5	1.5	1.46	–	–
COc1ccc(CCC(=O)c2c(O)cc(O[C@@H]3O[C@H](CO)C(O)[C@H](O)C3O[C@@H]3O[C@@H](C)[C@H](O)[C@@H](O)[C@H]3O)cc2O)cc1O (stereo not given in full)	18.6	1.15	-2.46	1.1	77.8	-15.4	2	1.25	146% (inactive)	70.8
C[C@@H]1OC(Oc2c(-c3ccc(O)c(O)c3)oc3cc(O)cc(O)c3c2=O)[C@H](O)[C@H](O)[C@H]1O (stereo not given in full)	-5.21	1.19	16.2	0.64	72.2	-4.44	2	1.5	–	–
NCC1OC(OC2C(N)CC(N)C(OC3OC(CO)C(O)C(N)C3O)C2O)C(N)C(O)C1O (stereo not given)	27.6	0.94	-18	4.45	8.33	-14.8	2	1.28	–	–
CCN(CCCc1ccccc1)CCCc1ccccc1 (tested in a mixture with another compound)	13.3	1.17	-6.75	0.86	31.7	20.1	2	1.65	–	–
COC(=O)C(C)C[N+](C)(C)C (stereo not given)	-13.8	1.1	-5.92	1.54	60.6	0.97	2	1.5	–	–
CC(=O)OCC(=O)[C@@]12OC(C)(C)O[C@@H]1C[C@H]1C3C[C@H](F)C4=CC(=O)C=CC4(C)[C@@]3(F)[C@@H](O)C[C@@]12C (stereo not given in full)	-2.33	1.28	14.3	0.88	85.9	13.8	2	0.953	–	–
CC(=O)OCC(=O)[C@@]1(O)CC[C@H]2C3CCC4=CC(=O)CCC4(C)[C@@]3(F)[C@@H](O)CC21C (stereo not given in full)	9.6	1	20.3	0.71	88.9	7.44	2	1.14	–	–

Reference: PubChem BioAssay
